Compounds with a hit are over-represented: about 3.5% of the library has one in this group of screens.
MITF primary = blocks human microphthalmia-associated transcription factor; AlphaScreen MITF homodimerization, bead proximity signal; 650,000 compounds, 0.91% hits; inhibition, % at 2.6 µM; in the data active = inhibition above about 50%
Target sequence (O75030 whole entry, looked up): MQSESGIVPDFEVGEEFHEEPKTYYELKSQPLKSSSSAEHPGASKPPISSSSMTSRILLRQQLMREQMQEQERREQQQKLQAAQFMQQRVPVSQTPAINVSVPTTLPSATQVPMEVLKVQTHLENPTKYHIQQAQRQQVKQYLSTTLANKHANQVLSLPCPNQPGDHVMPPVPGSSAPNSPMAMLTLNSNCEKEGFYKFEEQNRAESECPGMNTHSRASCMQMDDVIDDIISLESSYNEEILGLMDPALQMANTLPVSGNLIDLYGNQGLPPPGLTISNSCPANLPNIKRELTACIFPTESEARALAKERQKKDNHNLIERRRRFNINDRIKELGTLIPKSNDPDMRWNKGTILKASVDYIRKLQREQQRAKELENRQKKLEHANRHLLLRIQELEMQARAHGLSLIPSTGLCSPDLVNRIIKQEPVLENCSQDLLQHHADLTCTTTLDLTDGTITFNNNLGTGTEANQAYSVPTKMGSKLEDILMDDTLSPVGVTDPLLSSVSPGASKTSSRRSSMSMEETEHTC
TEAD-YAP block = TEAD-YAP interaction inhibition; AID 1259422; HEK-TIYL cells, TEAD-Gal4/YAP UAS-luciferase luminescence; 640,000 compounds, 1.4% hits; inhibition, % at 9.12 µM; in the data active = inhibition above about 32%
FBW7 act = human FBW7 E3 ligase activation, primary screen. Q969H0. AlphaScreen FBW7–phospho-cyclin E peptide binding, activator screen. normalized activity (activation), % at 26.1 µM. 650,000 compounds, 0.13% hits; in the data active = normalized activity above about 1.9%;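 also: purified mutant Fbw7 with reduced substrate affinity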
GPR151 activ = human GPR151 activation | Q8TDV0 | PathHunter beta-arrestin GPR151 cells, luminescence | activation, % at 11.2 µM | 650,000 compounds, 1% hits | AID 1508602; in the data active = activation above about 4.9%
MITF inh conf = human MITF inhibition, confirmation; shares compounds with MITF primary; AlphaScreen MITF homodimerization, biotin/His-MITF beads; inhibition, % at 2.6 µM; 4,700 compounds, 16% hits;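 active = inhibition above a cutoff derived from the DMSO control wells, cut at about 28% in these data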;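 also: inhibitors lower the bead chemiluminescence by keeping MITF from dimerizing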
AlphaScreen DR = optically interferes with AlphaScreen signal in dose response | shares compounds with MITF primary | AlphaScreen optical interference counterscreen, cell-free | IC50, µM | 480 compounds, 6% hits; call rule not given here
AlphaScreen intf2 = AlphaScreen optical interference, counter-screen | shares compounds with MITF primary | LysRS AlphaScreen counterscreen, signal interference, triplicate | inhibition, % at 2.6 µM | 4,700 compounds, 7.6% hits | AID 1259376;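 active = inhibition above a cutoff derived from the DMSO control wells, cut at about 30% in these data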
A number is an active result; 0 = inactive; - = no result shown.

SMILES	MITF primary	TEAD-YAP block	FBW7 act	GPR151 activ	MITF inh conf	AlphaScreen intf2	others
CCCS(=O)(=O)N1CCN=C1SCc1ccccc1C	0	0	0	0	-	-
COc1ccc(OC)c(/C=C/C(=O)NCCN2CCC(N(C)C3CCCCC3C)CC2)c1 (stereo not drawn)	52	0	0	0	0	0
CC1CCN(C2CCN(Cc3cccc(Cl)c3)CC2)CC1	57.1	0	0	0	0	0
Cc1cc(-c2cnc(C)nc2C2CCCN(Cc3cccnc3)C2)on1 (stereo not drawn)	53	0	0	0	0	0
CCOc1ccc(/C=N/Nc2snc(SC)c2C#N)cc1	0	0	0	0	-	-
COc1cc(OC)c(OC)cc1CN1CCN(Cc2ccccc2Cl)CC1	74.8	0	0	0	0	0
COC(=O)c1cc(OC)c(OC)cc1NC(=O)c1cc(C)ccc1C	0	0	0	0	-	-
O=C(Nc1ccccc1C(F)(F)F)c1ccc2c(c1)OCCO2	0	0	0	0	-	-
OC1(c2ccccc2F)CCN(Cc2nnnn2C2CCCCC2)CC1	0	0	0	0	-	-
CCC(C)NCCOc1cccc(Br)c1 (stereo not drawn)	61	0	0	0	45	0	AlphaScreen DR=0
C=C(C)CN(CC)C(=O)C1CCN(Cc2cc(OC)c(OC)c(OC)c2)CC1	56	0	0	0	0	0
Nc1cc(-c2ccccc2)nn1Cc1cccc(Cl)c1	0	0	0	0	-	-
CSc1ccc(/C=C2\N=C(c3ccc(Cl)c(Cl)c3)OC2=O)cc1	0	0	0	0	-	-
COc1ccc(O)c(C=Nc2ccc(Cl)cc2)c1	51.1	0	0	0	0	0
CC(C)Sc1nc(-c2ccco2)nc2c1c(=O)n(C)c(=O)n2C	0	0	0	0	-	-
CN(C)CCOc1ccc2ccccc2c1	76	0	0	0	0	0
Cc1cccc(Nc2nc3nonc3nc2Nc2ccc(I)cc2)c1C	0	0	0	0	-	-
Brc1ccc(Nc2nc(-c3ccccn3)cs2)cc1	0	0	0	0	-	-
O=C(O)c1cc(N/N=C/c2ccc(N3CCOCC3)s2)ccc1Cl	76	0	0	0	60	0	AlphaScreen DR=0
O=C1CCCN1CCCNc1ccnc(NCCCN2CCCC2=O)n1	0	0	0	0	-	-
COC(C)(C)CNC(=O)C1CCN(C2CCN(Cc3cccc(C)n3)CC2)CC1	81.2	0	0	0	72.5	0	AlphaScreen DR=0
CCc1ccccc1Nc1nc2ccccc2n1C	0	0	0	0	-	-
Cc1nnc(CNC(=O)c2ccc(-n3cccc3)cc2)o1	55.1	0	0	0	55.3	0	AlphaScreen DR=0
Cc1nc2nc(S(N)(=O)=O)nn2c(C)c1C	0	0	0	0	-	-
COc1ccccc1CN1CCN(Cc2ccccc2[N+](=O)[O-])CC1	79	0	0	0	0	0
SMILES	MITF primary	TEAD-YAP block	FBW7 act	GPR151 activ	MITF inh conf	AlphaScreen intf2	others
COc1cc(CN2CCN(Cc3c[nH]c4ccccc34)CC2)cc(OC)c1OC	56	0	0	0	0	0
CCOC(=O)c1cnc2ccc(OCC)cc2c1Nc1ccc(Cl)cc1	0	0	0	0	-	-
COc1ccccc1N1CCN(CC(=O)c2ccc(F)cc2)CC1	69	0	0	0	0	0
COc1ccc(CCN=C(C)C2=C(O)C(c3ccccc3)OC2=O)cc1OC (stereo not drawn)	74	0	0	0	0	0
CCN1C(=O)NC(c2ccc([N+](=O)[O-])cc2)C(C(=O)OCCOc2ccccc2)=C1C (stereo not drawn)	0	0	0	0	-	-
Cc1cc(N2CCCC2)nc2ccc(NC(=S)NCCN(C)C)cc12	0	0	0	0	-	-
Cc1ccnc(N2C3CCC2CC(O)(c2ccccc2)C3)n1 (stereo not drawn)	53	0	0	0	0	0
CCOC(=O)c1c(C)[nH]c(C(=O)CSc2nnnn2-c2ccc(Cl)cc2)c1C	0	0	0	0	-	-
Cc1ccc(-c2n[nH]c(CNC(=O)c3ccc(F)cc3)n2)cc1	0	0	0	0	-	-
Cc1cc(=O)n(C)c(=O)n1CCCCCCNCc1ccccc1	77	0	0	0	0	0
COC(=O)CSc1nnc(-c2ccco2)n1Cc1ccco1	76.2	0	0	0	57.9	0	AlphaScreen DR=0

Bioassay records (PubChem)
